The source of these data is PubChem BioAssay (Tox21).

Several values for one entry are separate records, joined by “and”; a condition that tells them apart may be missing. Equal entries are not always repeated. Records with an inconclusive call do not appear. Entries that show only a call come without a potency. Where a structure was tested more than once in an assay, its records may differ in their call. Activity calls are given as the source filed them. The call rests on the fitted dose curve; in most records, active means well fitted curve in the direction sought with a large enough effect in the repeat runs; inconclusive means weak or mixed curves; inactive means no such curve, though single readings can be large; an effect the other way counts as inactive or inconclusive.

Sequence of Nuclear receptor subfamily 1 group I member 2 (Rattus norvegicus) (Q9R1A7 whole entry, looked up): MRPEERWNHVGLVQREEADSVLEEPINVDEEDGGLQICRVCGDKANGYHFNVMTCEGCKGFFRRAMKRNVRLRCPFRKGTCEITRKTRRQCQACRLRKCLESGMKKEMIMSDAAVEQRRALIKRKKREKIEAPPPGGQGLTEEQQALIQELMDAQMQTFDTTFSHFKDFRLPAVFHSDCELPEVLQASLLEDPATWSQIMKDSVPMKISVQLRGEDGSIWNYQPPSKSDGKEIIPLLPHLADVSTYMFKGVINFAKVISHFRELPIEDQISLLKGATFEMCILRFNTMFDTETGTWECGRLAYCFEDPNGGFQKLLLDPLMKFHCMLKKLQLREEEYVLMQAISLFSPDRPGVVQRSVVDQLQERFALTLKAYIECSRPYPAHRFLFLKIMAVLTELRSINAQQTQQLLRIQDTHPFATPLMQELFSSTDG
Sequence of Nuclear receptor subfamily 1 group I member 2 (Homo sapiens) (O75469 whole entry, looked up): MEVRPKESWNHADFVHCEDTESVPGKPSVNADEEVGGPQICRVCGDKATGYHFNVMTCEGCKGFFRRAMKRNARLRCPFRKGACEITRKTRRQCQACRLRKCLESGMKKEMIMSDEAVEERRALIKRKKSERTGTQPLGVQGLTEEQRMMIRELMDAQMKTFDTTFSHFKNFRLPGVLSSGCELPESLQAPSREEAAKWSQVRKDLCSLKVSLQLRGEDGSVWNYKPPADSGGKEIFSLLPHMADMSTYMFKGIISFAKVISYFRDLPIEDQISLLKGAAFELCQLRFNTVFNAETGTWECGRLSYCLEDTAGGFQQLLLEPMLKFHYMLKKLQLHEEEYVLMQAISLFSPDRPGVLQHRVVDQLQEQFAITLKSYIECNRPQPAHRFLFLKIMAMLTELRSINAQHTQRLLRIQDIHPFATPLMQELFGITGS

System in the first assay: not listed separately
Briefly: Caspase-3/7 induction in CHO-K1 cells by small molecules, qHTS assay (AID 1346980). Further: nearly all actives have a fitted effect of over 15% in size. As to conditions: CHO-K1 caspase-3/7 induction, Caspase-Glo luminescence, 17 h; series mostly up to 92.4 µM. The essentials:
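Luminescent Caspase-Glo 3/7 read (30min, room temperature) quantified apoptosis induction. Cells were wild-type CHO-K1, treated with compound for 17hr at 37 C and 5% CO2.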
On the technique in general: qHTS replaces the single test concentration by a dilution series.
As to `C[N+](C)(C)Cc1ccccc1`, the Potency result was “inactive”.
On the same count and under the same terms, next, `N#CS`: “inactive”; `C[C@]12CCC(=O)C=C1CC[C@@H]1[C@@H]2CC[C@]2(C)C(=O)CC[C@@H]12`: “inactive”; `CCCCCCCCCCCCn1cc[n+](C)c1`: “inactive”.
For `O=c1nc(O)n(Cl)c(=O)n1Cl`, the Potency entry was “inactive”.
For `CCCCn1cc[n+](C)c1C`, the Potency result is “inactive”.
For the compound `O=[N+]([O-])O`, the Potency entry is “inactive”.
With `CCCCCCn1cc[n+](C)c1`, the Potency entry is “inactive”.
Still for that read-out and setting: the same measure for `O=C(O)c1nc(Cl)ccc1Cl`: “inactive”.
With `COP(=O)(OC)C(O)C(Cl)(Cl)Cl` (centres undefined), the Potency entry was “inactive”.
For the compound `CCCCCCCCCCCC(=O)O`, the Potency result is “inactive”.
In the case of `O=C(O)C(Cl)Cl`, the Potency entry is “inactive”.
In the case of `CCCCn1cc[n+](C)c1`, the Potency result is “inactive”.
For `CCCCCCCCCCCCOS(=O)(=O)O`, the Potency entry was “inactive”.
The same measure, in the same setting: the same measure for `COc1ccc(N)cc1`: “inactive”; for `O=S(=O)(O)O`: “inactive”.
As to `CCCCCC[n+]1ccccc1`, the Potency entry is “inactive”.
Consider `O=C(O)COc1ccc(Cl)cc1Cl`, for which the Potency result was “inactive”.
For `CCCC[N+]1(C)CCCC1`, the Potency entry is “inactive”.
For the compound `COCC(=O)N(c1c(C)cccc1C)C(C)C(=O)OC` (centres undefined), the Potency result was “inactive”.
For the compound `O=C(O)c1ccccc1O`, the Potency entry is “inactive”.
With `COP(=O)(OC)OC=C(Cl)Cl`, the Potency entry is “inactive”.
For the compound `CC(=O)O`, the Potency entry is “inactive”.
Turning to `Oc1cccc2cccnc12`, the Potency result is “inactive”.
Consider `Nc1ccc(-c2ccc(N)cc2)cc1`, for which the Potency result is “inactive”.
`OCCOc1ccccc1`: the Potency result is “inactive”.
On the same count and under the same terms, the same measure for `CCn1cc[n+](C)c1C`: “inactive”; for `CC[N+](CC)(CC)CC`: “inactive”; for `O=[N+]([O-])c1ccccc1O`: “inactive”.
Still for that read-out and setting: next, `CCC[N+]1(C)CCCC1`: “inactive”.
The same measure, in the same setting: next, `CNC`: “inactive”; `Cc1cc(-c2ccc(N)c(C)c2)ccc1N`: “inactive”.

System in another assay: not listed separately
Briefly: Caspase-3/7 induction in HepG2 cells by small molecules, qHTS cell viability counter screen (AID 1346981). Further: nearly all actives have a fitted effect of over 30% in size. As to conditions: CellTiter-Fluor fluorescence, 17 h; series mostly up to 92.4 µM. The essentials: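 Multiplexed with the caspase-3/7 assay: HepG2 cells, 16 hr compound treatment, CellTiter-Fluor viability detection by fluorescence.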
For the compound `C[N+](C)(C)Cc1ccccc1`, the Potency entry is “inactive”.
As for `C[C@]12CCC(=O)C=C1CC[C@@H]1[C@@H]2CC[C@]2(C)C(=O)CC[C@@H]12`, the Potency entry is “inactive”.
`O=c1nc(O)n(Cl)c(=O)n1Cl`: the Potency result was “inactive”.
As to `CCCCn1cc[n+](C)c1C`, the Potency result is “inactive”.
Same read-out and setting: the same measure for `O=C(O)c1nc(Cl)ccc1Cl`: “inactive”; for `CCCCCCCCCCCC(=O)O`: “inactive”; for `O=C(O)C(Cl)Cl`: “inactive”.
Turning to `CCCCCCCCCCCCOS(=O)(=O)O`, the Potency result was “inactive”.
Same read-out and setting: the same measure for `COc1ccc(N)cc1`: “inactive”; for `CCCCCC[n+]1ccccc1`: “inactive”.
Consider `O=C(O)COc1ccc(Cl)cc1Cl`, for which the Potency entry is “inactive”.
On to `CCCC[N+]1(C)CCCC1`, for which the Potency entry was “inactive”.
On the same count and under the same terms, next, `COCC(=O)N(c1c(C)cccc1C)C(C)C(=O)OC` (centres undefined): “inactive”; `COP(=O)(OC)OC=C(Cl)Cl`: “inactive”; `Oc1cccc2cccnc12`: “inactive”.
Take `Nc1ccc(-c2ccc(N)cc2)cc1`: the Potency entry is “inactive”.
Regarding `OCCOc1ccccc1`, the Potency entry was “inactive”.
In the case of `CCn1cc[n+](C)c1C`, the Potency entry was “inactive”.
Consider `CC[N+](CC)(CC)CC`, for which the Potency result is “inactive”.
Take `O=[N+]([O-])c1ccccc1O`: the Potency result was “inactive”.
For `CCC[N+]1(C)CCCC1`, the Potency entry is “inactive”.
The same measure, in the same setting: next, `CNC`: “inactive”; `Cc1cc(-c2ccc(N)c(C)c2)ccc1N`: “inactive”.

For another assay, the target named is Nuclear receptor subfamily 1 group I member 2 (Homo sapiens) (UniProt O75469). Kind of assay: Human pregnane X receptor (PXR) small molecule agonists, qHTS assay (AID 1346982). Further: nearly all actives have a fitted effect of over 35% in size. Further: potency means the concentration at half of the fitted maximal effect. Particulars: PXR-Luc HepG2, CYP3A4 luciferase reporter, 24 h; series mostly up to 92.4 µM. The essentials:
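We seeded PXR-Luc HepG2 cells in assay medium containing 5% charcoal-stripped FBS, added compounds 5 hr later, incubated 24 hr, and read luminescence with ONE-Glo reagent.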
As to `C[N+](C)(C)Cc1ccccc1`, the Potency result is “inactive”.
With `C[C@]12CCC(=O)C=C1CC[C@@H]1[C@@H]2CC[C@]2(C)C(=O)CC[C@@H]12`, the Potency was 53.5 µM (active) and inactive.
As for `O=c1nc(O)n(Cl)c(=O)n1Cl`, the Potency result was “inactive”.
For the compound `CCCCn1cc[n+](C)c1C`, the Potency entry was “inactive”.
As to `CCCCCCn1cc[n+](C)c1`, the Potency result is “inactive and 12.4 µM (active) and 7.57 µM (active)”.
Regarding `O=C(O)c1nc(Cl)ccc1Cl`, the Potency entry was “inactive”.
With `CCCCCCCCCCCC(=O)O`, the Potency result is “inactive”.
In the case of `O=C(O)C(Cl)Cl`, the Potency entry was “inactive”.
Turning to `CCCCCCCCCCCCOS(=O)(=O)O`, the Potency entry is “inactive”.
The same measure, in the same setting: the same measure for `COc1ccc(N)cc1`: 60.6 µM (active); for `CCCCCC[n+]1ccccc1`: 11 µM (active) and inactive; for `O=C(O)COc1ccc(Cl)cc1Cl`: “inactive”.
For `CCCC[N+]1(C)CCCC1`, the Potency result is “inactive”.
Take `COCC(=O)N(c1c(C)cccc1C)C(C)C(=O)OC` (centres undefined): the Potency result was “inactive”.
On the same count and under the same terms, next, `COP(=O)(OC)OC=C(Cl)Cl`: “inactive”; `Nc1ccc(-c2ccc(N)cc2)cc1`: 30.3 µM (active) and 1.08 µM (active) and 34.4 µM (active).
With `OCCOc1ccccc1`, the Potency result was “inactive”.
Same read-out and setting: the same measure for `CCn1cc[n+](C)c1C`: “inactive”; for `O=[N+]([O-])c1ccccc1O`: “inactive”; for `CCC[N+]1(C)CCCC1`: “inactive”.
The same measure, in the same setting: next, `CNC`: “inactive”; `Cc1cc(-c2ccc(N)c(C)c2)ccc1N`: 53.7 µM (active) and 61.8 µM (active).

Another assay concerns the target Nuclear receptor subfamily 1 group I member 2 (Rattus norvegicus) (UniProt Q9R1A7). Kind of assay: Rat pregnane X receptor (rPXR) activation by small molecules, qHTS assay (AID 1346983). Further: nearly all actives have a fitted effect of over 20% in size. Particulars: rPXR luciferase reporter cells, One-Glo luminescence, 24 h; stronger effect = higher value. The essentials:
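Luminescent readout (One-Glo luciferase, 30 min room temperature) followed 24 hr compound treatment at 37 C of rPXR cells plated 2,000 per well and preincubated 5hr; qHTS format with compounds delivered in DMSO.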
`C[C@]12CCC(=O)C=C1CC[C@@H]1[C@@H]2CC[C@]2(C)C(=O)CC[C@@H]12`: the max activation was -1.07% (inactive).
As for `O=C(O)C(Cl)Cl`, the max activation is -1.74% (inactive).
Regarding `COCC(=O)N(c1c(C)cccc1C)C(C)C(=O)OC` (centres undefined), the max activation is 0.174% (inactive).
`COP(=O)(OC)OC=C(Cl)Cl`: the max activation is 0.647% (inactive).
The same measure, in the same setting: next, `Oc1cccc2cccnc12`: -0.611% (inactive).
With `OCCOc1ccccc1`, the max activation is -2.05% (inactive).
In the case of `CC[N+](CC)(CC)CC`, the max activation is -1.28% (inactive).

A further assay has as its target Nuclear receptor subfamily 1 group I member 2 (Homo sapiens) (UniProt O75469). Briefly: CYP3A4 induction through human pregnane X receptor (PXR) by small molecules, qHTS assay (AID 1346984). Further: nearly all actives have a fitted effect of over 40% in size. As to conditions: DPX-2 HepG2 PXR, CYP3A4-luciferin luminescence, 24 h; series mostly up to 46.1 µM. In short, it runs like this: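 qHTS, concentration-response format: HepG2 DPX-2 line, PXR/CYP3A4-luc. Exposure 24 h, 37C. Substrate Luciferin-IPA 3uM final, 3 h. Detection One-Glo, 30 min RT.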
For `C[C@]12CCC(=O)C=C1CC[C@@H]1[C@@H]2CC[C@]2(C)C(=O)CC[C@@H]12`, the call was inactive.
Still for that read-out and setting: the same measure for `O=C(O)C(Cl)Cl`: “inactive”; for `CCCCCCCCCCCCOS(=O)(=O)O`: “inactive”.
In the case of `COP(=O)(OC)OC=C(Cl)Cl`, the outcome was inactive.
With `OCCOc1ccccc1`, the compound was called inactive.
